Assay outcomes as filed in PubChem BioAssay.
TRHR enhancer = allosterically enhances the human TRH receptor. P34981. TRHR cells, fluo-8 calcium fluorescence, EC20 TRH enhancement. enhancement, % at 2 µM. hit rate 0.66% among 360,000; in the data active means enhancement above about 30%
Target sequence (P34981 whole entry, looked up): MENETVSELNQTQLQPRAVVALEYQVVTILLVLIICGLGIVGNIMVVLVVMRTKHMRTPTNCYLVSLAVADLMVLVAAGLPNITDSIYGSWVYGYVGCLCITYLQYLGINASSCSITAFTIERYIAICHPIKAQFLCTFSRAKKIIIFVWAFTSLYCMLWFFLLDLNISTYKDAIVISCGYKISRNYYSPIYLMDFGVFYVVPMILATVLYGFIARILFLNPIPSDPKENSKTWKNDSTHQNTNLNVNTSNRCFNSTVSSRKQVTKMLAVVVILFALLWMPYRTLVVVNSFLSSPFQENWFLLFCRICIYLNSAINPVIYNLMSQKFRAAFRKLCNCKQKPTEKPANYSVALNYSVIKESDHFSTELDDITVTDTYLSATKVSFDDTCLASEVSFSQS
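TRHR-expressing cells loaded with fluo-8 calcium dye were read kinetically (ex 480/em 530) during compound addition, then stimulated with an EC20 of TRH (10 nM final). Enhancement of the Gq-mediated intracellular calcium response was scored.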
TRPML1 agonist = human mucolipin-1 channel agonism; Q9GZU1; AID 624414; hit rate 0.12% among 410,000; activation, % (test concentration not listed); TRPML1-expressing cells, Ca2+ dye fluorescence, FDSS; in the data active means activation above about 50%; inconclusive means mostly about 30% to 49%
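Agonist activity was taken from a 110 s kinetic Ca2+ dye read on the FDSS after pinning compounds onto TRPML1-DL cells. The cells were seeded at 1,500/well with Tet inducer, incubated about 16 h, then dye-loaded at room temperature.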
KCNH2 3.1 inh = inhibitors of human KCNH2 3.1 potassium channel isoform; activity change, % (tested at about 1.8 µM); hit rate 0.95% among 340,000; U2OS KCNH2 3.1, thallium flux FluxOr; hits give low values;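 active means maximum activity change below -70%; inconclusive means maximum activity change from -70% to -50%; inactive means maximum activity change above -50%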;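 further: thallium influx rate constant from kinetic fluorescence after stimulation buffer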
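Channel expression came from 3.1 mutant virus (1.77 x 10^8 /mL) applied to suspended U2OS cells for 4 h. Flux was tracked with FluxOr dye plus Red40 quencher, and kinetic rate constants normalized to controls.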
TRPML1 blocker = blocks the human TRPML1 channel; TRPML1-inducible cells, Ca2+ dye fluorescence, FDSS; hits give low values; inhibition of EC80 agonist-evoked calcium signal; activity change, negative = inhibition, % (concentration not given with the values); hit rate 0.02% among 390,000; Q9GZU1; in the data active means activity change below about -50%; inconclusive means between about -30% and that limit;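 further: stimulus is agonist 54-4 at its EC80 concentration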
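TRPML1-DL cells, Tet-induced overnight (~16 h, 37 °C) at 1,500 cells/well, were loaded with Ca8 no-wash dye plus quencher for 45-90 min at room temperature. Compounds were pinned during FDSS kinetic reading; agonist 54-4 at EC80 (4 uM final) then added.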
hERG WT inh = blocks the wildtype human KCNH2 potassium channel; hit rate 0.37% among 340,000; U2OS, BacMam KCNH2, thallium flux FluxOr; hits give low values; Q12809; AID 720551; activity change, % at 1.84 µM;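 active means maximum activity change below -70%; inconclusive means maximum activity change between -70% and -50%; inactive means maximum activity change above -50%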
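U2OS cells were transduced with wild-type KCNH2 virus (2.03 x 10^8 / mL) for 4 h at room temperature, then cultured overnight at 37 C. Thallium flux was read with FluxOr dye. Rate constants were normalized to DMSO controls.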
TRHR agonist = agonists of human TRH receptor. AID 493084. hit rate 0.18% among 360,000. P34981. TRHR cells, calcium flux fluo-8, FDSS agonist mode. activation, % at 2 µM; in the data active means activation above about 30%
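Steps: seed TRHR cells overnight; add fluo-8 no-wash Ca dye, RT 30 min–1.5 h; record 10 s baseline; pin-transfer compounds; monitor fluorescence 1 cycle/s for the agonist window. Calcium increases flag candidate agonists.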
Of the large screens only hits and unclear results are named; the others gave an inactive call. In the library only some 1.7% were active in any assay of this set; here they are far more common.

COc1cc(-c2noc(C)c2C#CCCN2C(=O)c3ccccc3C2=O)cc(OC)c1OC	none (no result: TRHR enhancer, KCNH2 3.1 inh, TRPML1 blocker, hERG WT inh, TRHR agonist)
O=C(NNC(=S)NC(=O)c1cccnc1)c1ccccc1	none
CN1CCC(N(C)S(=O)(=O)c2ccc(Cl)cc2)CC1	TRHR enhancer 34.5
CCOC(=O)c1cccc(Nc2ncnc3ccc(C)cc23)c1	KCNH2 3.1 inh -85
O=c1nc2n(c3ccccc13)Cc1ccccc1-2	none (no result: TRPML1 agonist, KCNH2 3.1 inh, TRPML1 blocker, hERG WT inh)
CCn1c(SC(C)C(=O)NCC2CCCO2)nc2ccccc21 (centres undefined)	none
COc1cc(-c2nc3ccc(C)cn3c2NCc2ccccc2)ccc1-c1cccc(Cl)c1	none (no result: TRHR enhancer, TRHR agonist)
COc1ccc(CNC(=O)COc2ccc(S(=O)(=O)N3CCCCC3)cc2Cl)cc1	none
O=C(COC(=O)c1cc(Cl)ccc1[N+](=O)[O-])Nc1cccc2ccccc12	none
C=CC[C@H](CC(=O)N[C@H](CO)Cc1ccccc1)C(=O)N[C@@H](COC(=O)[C@@H](CC=C)Cc1ccc(F)cc1)Cc1c[nH]c2ccccc12	KCNH2 3.1 inh -80 (no result: TRHR enhancer, TRHR agonist)
OC(COc1ccc2ccccc2c1)CN1CCN(c2ccc(F)cc2)CC1 (centres undefined)	KCNH2 3.1 inh -74
O=C1NC[C@H](CCCCN2CCN(CCc3ccc(O)cc3)C(=O)C2=O)N(CCC2CCCCC2)C1=O	none (no result: TRHR enhancer, KCNH2 3.1 inh, TRPML1 blocker, hERG WT inh, TRHR agonist)
CCN1CCN(c2ccc(S(=O)(=O)N3CCCCC3)cc2NC(=O)c2ccc(F)cc2)CC1	none
Cc1cccc(C(=O)NNC(=S)NC(=O)c2ccccc2)c1	TRPML1 agonist 70 (no result: TRHR enhancer, TRHR agonist)
COc1ccc2oc(C(=O)c3ccccc3)c(NC(=O)CN3CCN(C)CC3)c2c1	none
CSc1ccc(S(=O)(=O)NC2CC2)cc1	none (no result: TRPML1 agonist, TRPML1 blocker)
CCn1cnc2scc(-c3ccc(OC)cc3)c2c1=O	none
O=C(COC(=O)c1cccc(S(=O)(=O)NCc2ccccc2)c1)c1ccccc1	KCNH2 3.1 inh -84.2
O=C(CCCNC(=O)/C(=C\c1ccc(F)cc1)NC(=O)c1ccccc1)OCc1ccccc1	none
CCCCCCn1cc(CN2CC(N(C)CCC)CS2(=O)=O)nn1 (centres undefined)	none (no result: TRHR enhancer, KCNH2 3.1 inh, TRPML1 blocker, hERG WT inh, TRHR agonist)
CCCC(=O)N(Cc1cc2cc(OC)ccc2[nH]c1=O)c1ccccc1OC	none (no result: TRHR enhancer, TRHR agonist)
CC(C)(CCl)C(=O)Nc1ccc(OC(F)(F)F)cc1	none
CCN1C(=S)SC(=O)C1=C1C=C(C)N(Cc2ccco2)C(C)=C1	TRPML1 agonist 59.2
COc1cc(CCCN2C(=S)NC[C@@H]2c2ccccc2)cc(OC)c1OC	KCNH2 3.1 inh -94
O=[N+]([O-])c1cc(C(F)(F)F)ccc1NC1CCN(Cc2ccccc2)C1 (centres undefined)	KCNH2 3.1 inh -91, hERG WT inh -80
CCOC(=O)c1nnn(CC(=O)N2N=C(c3ccc(Cl)cc3)CC2c2ccccc2)c1C(=O)OCC (centres undefined)	KCNH2 3.1 inh -71
COC(=O)c1ccc(NC(=O)COC(=O)c2nc3nccc(C)n3n2)cc1	TRHR enhancer 33
COCCNC(=O)C1CCCN(C(=O)c2sccc2C)CC1 (centres undefined)	none (no result: TRHR enhancer, KCNH2 3.1 inh, TRPML1 blocker, hERG WT inh, TRHR agonist)
CCCN1C(=O)/C(=C\C=C2\N(CC)c3ccccc3C2(C)C)SC1=S	TRHR agonist 36
C=CCN1CCN(C(=O)CCc2ccccc2)CC1	none
CC(=O)c1ccccc1OCC(O)CN1CCN(C(c2ccccc2)c2ccccc2)CC1 (centres undefined)	KCNH2 3.1 inh -84.8, hERG WT inh -74.3
Cc1ccccc1N(C(=O)c1snc(C(N)=O)c1N)C(C(=O)NCC1CCCO1)c1ccc(F)cc1 (centres undefined)	TRHR enhancer 40
COc1ccc(CN(C)CC(O)COC(c2ccc(OC)cc2)c2ccc(OC)cc2)cc1 (centres undefined)	KCNH2 3.1 inh -113, hERG WT inh inconclusive
COc1ccc(/C=C/C(=O)c2ccc(C(=O)/C=C/c3ccc(OC)c(OC)c3)cc2)cc1OC	none
C[C@@H]1CN([C@@H](C)CO)C(=O)c2cc(-c3ccccc3F)cnc2O[C@H]1CN(C)Cc1cccc(F)c1	none (no result: TRHR enhancer, TRHR agonist)
CCOC(=O)c1ccc(N2C(=O)c3[nH]nc(-c4ccccc4)c3C2c2ccc(CC)cc2)cc1 (centres undefined)	none (no result: KCNH2 3.1 inh, hERG WT inh)
